What was measured:
Test in all cases: PBM binding z-score (relative to random genomic background probes); higher = stronger binding; sequences stand for … in GC…GCGATTGACAGCGTAGAATGAAGG
[1] = tested on: RARb homodimer (NR concentration 270 nM)
Method in brief: (§1)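 Binding z-scores were set against random background probes. The data came from custom Agilent 4×180K protein-binding microarrays carrying double-stranded probes with 34-nt variable regions, incubated 1 h with ligand-free nuclear receptor dimers. Partner-specific antibodies detected binding, and scanned fluorescence was regression-normalized.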

[2] = tested on: RARg:RXRa (NR concentration 270 nM, RXRa partner concentration 90 nM)
Method in brief: as §1

[3] = tested on: RARg homodimer (NR concentration 270 nM)
Method in brief: as §1

[4] = tested on: RXRa DBDmut IVT, anti-RXR (DBD mutation: RXRa K156A/R161A, NR concentration 90 nM)
Method in brief: as §1

[5] = tested on: RXRa homodimer (NR concentration 180 nM)
Method in brief: as §1

[6] = tested on: THRa:RXRa (NR concentration 90 nM, RXRa partner concentration 90 nM)
Method in brief: as §1

[7] = tested on: THRa homodimer (NR concentration 90 nM)
Method in brief: as §1

[8] = tested on: VDR homodimer (NR concentration 270 nM)
Method in brief: as §1

| Sequence | PBM binding z-score [1] | PBM binding z-score [2] | PBM binding z-score [3] | PBM binding z-score [4] | PBM binding z-score [5] | PBM binding z-score [6] | PBM binding z-score [7] | PBM binding z-score [8] |
| --- | --- | --- | --- | --- | --- | --- | --- | --- |
| TCTTGTAGATCTACAGGAGGTTAAGAAAGATCGA | -0.0502 | 0.199 | 0.133 | 0.107 | 0.709 | 0.534 | -0.449 | -0.594 |
| CCTAGCAGGCCAGGGTCACTGAAGCATTTCGCTT | 2.95 | 3.32 | 2.91 | 0.172 | 3.86 | 3.07 | 1.02 | 1.19 |
| GATACAGGGTCAAGGCCAGACTACGCGTATTGAT | 3.74 | 5.51 | 5.17 | 2.76 | 5.73 | 3.8 | 1.55 | 2.1 |
| ACAGTCAGGTGATGAAGGTAACTCAGGCTATCAT | 0.23 | 0.23 | 0.365 | -0.243 | 0.405 | 1.19 | 0.0421 | -0.453 |
| CCTAGCAGGCCAATCTGGGTCACTTAAGGCTTGA | 2.26 | 1.07 | 1.19 | -0.0983 | 0.84 | 3.93 | 0.596 | 0.132 |
| CCTAGCAGGCCCGGGTCACTCAAGCATTTCGCTT | 2.02 | 1.96 | 1.46 | -0.519 | 2.43 | 2.71 | 1.3 | 0.294 |
| ATCTCTAGGTGAAGATAGTTCAGTGAATGCAAAT | 1.19 | 1.16 | 1.27 | -0.299 | 0.687 | 1.24 | 0.00291 | 0.334 |
| CAAACTAGGTCACCGGAAGGTCAACGTCCGCATG | 5.99 | 8.58 | 8.16 | 2.07 | 7.28 | 4.63 | 3.19 | 2.78 |
| TTACCAAGGTGAGCTGAGATCGTTGATCCAACTC | -0.439 | -0.0165 | 0.151 | -1.09 | -0.0334 | 1.1 | -0.431 | -0.976 |
| CCTACTGGGCCGTCAGGTCATTGATATCAACGTT | 2.18 | 1.33 | 1.37 | 0.28 | 1.11 | 3.18 | 3.49 | 1.16 |
| TAGCCTAGGTCATGGGCCAGTAGACCACGCGAAC | 3.01 | 4.29 | 4.33 | -0.149 | 3.68 | 3.04 | 1.09 | 0.284 |
| TCAAGCAGGCCAGAGGGTCACTCAAGAGGTACGG | 2.73 | 2.61 | 2.21 | 0.592 | 2.67 | 1.68 | -0.21 | 0.557 |
| AGAATGAGGTTATACGTAGATCAGTGAAGAAAGT | 0.6 | 1.71 | 1.14 | 1.92 | 2.12 | 1.99 | 0.44 | 0.703 |
| AGAATGAGGTTAAGATCAGTGAAACAGAATACAT | 0.841 | 2.07 | 1.34 | 0.64 | 2.31 | 2.31 | 0.766 | 0.283 |
| CCGACTGGGGCAGAAAGGTTTCCATACCATCCGG | 0.129 | -0.218 | 0.0471 | -0.768 | -0.284 | -1.38 | -0.951 | -0.664 |
| CGTCCAAGGTCAAGGGTCAGTGAAGAGATGACGG | 5.05 | 7.4 | 7.41 | 3.29 | 8.75 | 4.58 | 2.82 | 3.3 |
| GCAGACAGGTTAAACGCAGGTAACTCAGGGTGGC | 0.331 | 1.81 | 0.406 | -0.0571 | 1.54 | 2.06 | -0.519 | -0.623 |
| ACTATTAGTTGACTTGGGGCAACCGATACGACGC | 0.856 | 0.552 | 0.701 | 0.839 | 0.366 | 1.29 | 0.534 | 0.357 |

| Sequence | PBM binding z-score [1] | PBM binding z-score [2] | PBM binding z-score [3] | PBM binding z-score [4] | PBM binding z-score [5] | PBM binding z-score [6] | PBM binding z-score [7] | PBM binding z-score [8] |
| --- | --- | --- | --- | --- | --- | --- | --- | --- |
| CGAACTATGTCAGAACAGGACAGTGAAGGATGAT | 0.293 | 0.443 | 0.879 | -0.123 | 0.167 | 0.953 | -0.106 | 0.0831 |
| TGAATGAGGTTATAAGATCAGGCAACGTTGCAAA | 0.151 | 1.57 | 0.908 | 0.405 | 2.11 | 1.85 | 0.127 | 0.105 |
| CCTCGGAGGACAGAAGGGCAGAGCTGTCCGCTTT | 0.947 | 0.328 | 0.965 | -0.318 | -0.72 | -0.248 | -1.05 | -0.623 |
| CTCGAAAGGTCGTGCTCAGGTTAGTATACCAAAC | 3.37 | 5.5 | 4.17 | 2.12 | 5.47 | 3.73 | 0.934 | 1.3 |
| CCTAGTTGGTCCGGAGGTCACACACCGGATATGA | 3.85 | 4.35 | 3.68 | 0.525 | 4.56 | 3.62 | 2.86 | 2.79 |
| CCTAGTAGGCCAGGGTCACTCAAGCATTTCGCTT | 3.03 | 3.04 | 2.56 | 0.104 | 3.3 | 2.94 | 1.18 | 1.6 |
| AGAACTAGGGCAATGAGTTGATAGCACGGGTGGC | 0.411 | 0.47 | 0.889 | 0.324 | 0.422 | 0.157 | -0.177 | 1.02 |
| TAGCCTAGGTCATGCGGGGCAGTATAGTGTCGGC | 3.26 | 4.01 | 4.41 | 0.368 | 3.22 | 3.56 | 1.08 | 1.5 |
| AATACAGGGTCATCGTAGGCCAGAGGACGCACAG | 3.8 | 5.78 | 5.21 | 3.64 | 7.03 | 4.56 | 1.75 | 3.53 |
| CAAACTAGGTCAAGATGTCAAAGTCCGCTTCCCG | 3.53 | 4.72 | 5.27 | 1.76 | 3.43 | 2.86 | 1.04 | 0.881 |
| TGAATGAGGTTAAAGATCGGGGAACGTGGCGTCG | 0.987 | 2.41 | 1.24 | 1.35 | 3.31 | 2.55 | 0.447 | 0.818 |
| GCTAGTTGATCAGTAAAAGGTCACACACCGGTCG | 4.9 | 5.1 | 4.68 | 0.532 | 5.54 | 3.45 | 1.59 | 1.8 |
| ACTATTAGTTGAGACGAGGGCAAACGATAGGTTG | 0.968 | 0.74 | 0.778 | 0.626 | 0.323 | 2.42 | 0.104 | 1.39 |
| TCTTGTAGATCAACAGGAGGTTCAGAAAGATCGA | -0.296 | 0.00148 | -0.0996 | 0.388 | 0.331 | 0.0407 | -1 | 0.524 |
| TTACCAAGGTGAAAGGTTGTTGATGCACGCCTTG | 0.999 | 1.65 | 0.911 | 0.0428 | 2.58 | 2.15 | 0.748 | 0.0809 |
| CCTCGGAGGACAGAAGATCAGAGCTGTCCGCTTT | -0.501 | -0.0315 | 0.0841 | -0.174 | -0.41 | -0.0672 | -0.73 | -0.8 |
| CGAACTAGGTCAGAACGGGACAGTGAAGGATGAT | 1.83 | 2.2 | 2.96 | 0.435 | 1.15 | 2.84 | -0.119 | -0.321 |

Source: the supplement of paper PMC6555819
